In PubChem BioAssay:
The source made the active and inactive calls. Unless noted, no rule for the calls is given here.

Assays:
[1] = compounds binding Alexa647 anti-His antibody – biochemical, small-molecule microarray, 635 nm fluorescence, artefact control for SMM control protein annotation, primary screen (AID 1128); conditions: higher = more signal;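 also: score merges feature fluorescence with signal-to-noise for each printed compound spot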
[2] = system: Human papillomavirus type 1a E7 protein (residues 1-88); experiment: HPV1a E7 small-molecule binders, primary screen, biochemical, small-molecule microarray, residues 1-88, 635 nm (AID 1129); conditions: small-molecule microarray binding, fluorescence 635 nm; higher = more signal
[3] = molecular target: Focal adhesion kinase 1 (Homo sapiens) (UniProt Q05397); experiment: PTK2 protein binding on printed compound slides – biochemical, small-molecule microarray, 635/667 nm fluorescence, BSA, DTT, primary screen (AID 1130); conditions: 635 nm fluorescence, higher = more signal;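 also: composite of spot emission at 667 nm and signal to noise over triplicate slides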
Sequence of Focal adhesion kinase 1 (Homo sapiens) (Q05397 whole entry, looked up): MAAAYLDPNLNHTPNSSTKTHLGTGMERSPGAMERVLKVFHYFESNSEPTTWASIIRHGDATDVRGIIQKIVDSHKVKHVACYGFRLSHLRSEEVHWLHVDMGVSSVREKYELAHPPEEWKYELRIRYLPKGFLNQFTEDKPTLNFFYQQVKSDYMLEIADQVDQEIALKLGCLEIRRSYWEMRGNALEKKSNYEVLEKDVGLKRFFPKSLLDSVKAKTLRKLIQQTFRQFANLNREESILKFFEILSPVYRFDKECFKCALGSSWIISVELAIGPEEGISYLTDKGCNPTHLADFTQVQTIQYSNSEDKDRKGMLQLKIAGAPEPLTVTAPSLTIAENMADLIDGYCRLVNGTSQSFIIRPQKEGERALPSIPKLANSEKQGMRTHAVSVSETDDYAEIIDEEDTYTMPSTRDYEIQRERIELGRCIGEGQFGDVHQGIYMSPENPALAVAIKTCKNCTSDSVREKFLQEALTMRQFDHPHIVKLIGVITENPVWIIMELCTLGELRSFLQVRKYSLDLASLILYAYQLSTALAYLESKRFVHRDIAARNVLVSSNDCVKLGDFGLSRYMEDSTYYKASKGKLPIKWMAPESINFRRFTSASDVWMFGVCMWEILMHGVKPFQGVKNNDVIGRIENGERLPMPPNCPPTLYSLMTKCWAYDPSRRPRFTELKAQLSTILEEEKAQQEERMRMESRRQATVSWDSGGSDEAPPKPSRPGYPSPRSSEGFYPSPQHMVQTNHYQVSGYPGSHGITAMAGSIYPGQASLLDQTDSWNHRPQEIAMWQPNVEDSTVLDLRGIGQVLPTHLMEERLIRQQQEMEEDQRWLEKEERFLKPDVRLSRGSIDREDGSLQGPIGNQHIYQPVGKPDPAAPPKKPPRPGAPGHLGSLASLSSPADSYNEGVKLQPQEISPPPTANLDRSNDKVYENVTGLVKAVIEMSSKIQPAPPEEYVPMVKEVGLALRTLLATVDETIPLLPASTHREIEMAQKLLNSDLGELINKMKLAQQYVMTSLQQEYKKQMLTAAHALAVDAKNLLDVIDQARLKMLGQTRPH

[4] = system: Fibrinogen (Alexa647-labelled); experiment: Alexa647-fibrinogen binding to printed small molecules – biochemical, small-molecule microarray, 635/667 nm fluorescence, artefact control for SMM control-protein annotation, profiling panel (AID 1131); conditions: fibrinogen-A647 binding fluorescence, higher = more signal;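 also: z-score merges 667 nm fluorescence with per-spot signal-to-noise over triplicate slides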
[5] = molecular target: Follistatin (Homo sapiens) (UniProt P19883); experiment: FST protein binding to printed compounds – biochemical, small-molecule microarray, 635/667 nm fluorescence, primary screen (AID 1132); conditions: 635 nm fluorescence, higher = more signal
Sequence of Follistatin (Homo sapiens) (P19883 whole entry, looked up): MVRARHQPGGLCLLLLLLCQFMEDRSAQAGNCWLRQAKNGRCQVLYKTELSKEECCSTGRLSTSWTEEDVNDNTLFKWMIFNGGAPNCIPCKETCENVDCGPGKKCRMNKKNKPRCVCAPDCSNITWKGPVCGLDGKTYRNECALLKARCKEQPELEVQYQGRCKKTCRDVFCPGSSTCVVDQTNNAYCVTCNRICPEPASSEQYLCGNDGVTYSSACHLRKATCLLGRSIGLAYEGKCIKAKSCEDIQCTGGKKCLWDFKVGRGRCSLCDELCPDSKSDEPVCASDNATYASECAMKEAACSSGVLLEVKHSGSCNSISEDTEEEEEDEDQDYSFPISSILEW

[6] = molecular target: Fibroblast growth factor 2 (Homo sapiens) (UniProt P09038); experiment: basic fibroblast growth factor binding to printed compounds – biochemical, small-molecule microarray, 635/667 nm fluorescence, primary screen (AID 1133); conditions: FGF2, fluorescence 635/667, higher = more signal
Sequence of Fibroblast growth factor 2 (Homo sapiens) (P09038 whole entry, looked up): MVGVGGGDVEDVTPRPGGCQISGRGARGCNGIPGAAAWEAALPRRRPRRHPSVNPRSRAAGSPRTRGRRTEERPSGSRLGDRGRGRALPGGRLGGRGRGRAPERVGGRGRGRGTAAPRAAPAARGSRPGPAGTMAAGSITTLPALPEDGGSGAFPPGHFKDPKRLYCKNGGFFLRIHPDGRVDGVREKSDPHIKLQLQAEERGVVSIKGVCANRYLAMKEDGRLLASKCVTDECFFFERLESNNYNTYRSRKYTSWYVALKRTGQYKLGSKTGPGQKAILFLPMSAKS

[7] = JC-1 mitochondrial potential readout, lung cancer cells – cell-based, A549, JC-1 fluorescence, basal, 24 h, 100 nL, profiling panel (AID 1138); conditions: higher = more signal;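 also: A549 lung adenocarcinoma cells under basal conditions with no added stimulus; test concentration not given here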
Lefty1 = Lefty1 protein binding to printed compounds – biochemical, small-molecule microarray, 635/667 nm fluorescence, primary screen (AID 1139); conditions: fluorescence 635/667, higher = more signal
[8] = system: wheat germ agglutinin (Triticum aestivum), Alexa647-labelled; experiment: Alexa647-WGA lectin binding to printed small molecules – biochemical, small-molecule microarray, 635/667 nm fluorescence, artefact control for SMM control-protein annotation, profiling panel (AID 1140); conditions: WGA-A647 binding, 635 nm fluorescence, higher = more signal;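 also: score merges 667 nm feature emission with signal to noise over triplicate slides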
[9] = molecular target: Luciferin 4-monooxygenase (Photinus pyralis) (UniProt P08659); experiment: inhibition of purified Photinus pyralis luciferase – biochemical, luminescence, purified enzyme, 2006 set, primary screen (AID 1141); conditions: purified firefly luciferase, SteadyGlo luminescence, 30 min; higher = more signal, called active from +8 up or from −8 down;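 also: cell-free assay with purified firefly luciferase at 100 ng per well in PBS; test concentration not given here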
Sequence of Luciferin 4-monooxygenase (Photinus pyralis) (P08659 whole entry, looked up): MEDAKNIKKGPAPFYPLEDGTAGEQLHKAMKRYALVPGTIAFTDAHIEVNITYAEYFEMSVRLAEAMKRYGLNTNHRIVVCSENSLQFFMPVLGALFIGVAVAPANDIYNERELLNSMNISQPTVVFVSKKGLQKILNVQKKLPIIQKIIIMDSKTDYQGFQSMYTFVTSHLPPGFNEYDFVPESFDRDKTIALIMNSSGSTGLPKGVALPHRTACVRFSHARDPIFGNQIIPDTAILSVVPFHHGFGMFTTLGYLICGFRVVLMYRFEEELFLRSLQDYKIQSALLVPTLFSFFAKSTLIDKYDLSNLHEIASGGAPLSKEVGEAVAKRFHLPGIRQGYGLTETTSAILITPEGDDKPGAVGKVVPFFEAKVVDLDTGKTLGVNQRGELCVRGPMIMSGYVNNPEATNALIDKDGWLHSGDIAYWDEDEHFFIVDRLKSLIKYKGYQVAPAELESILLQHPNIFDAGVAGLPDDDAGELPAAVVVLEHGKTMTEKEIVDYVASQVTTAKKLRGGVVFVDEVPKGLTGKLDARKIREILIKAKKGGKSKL

[10] = system: Wnt5a (protein binding on small-molecule microarray); experiment: small molecules binding Wnt5a protein – biophysical, small-molecule microarray, 635/667 nm fluorescence, primary screen (AID 1142); conditions: 635 nm fluorescence, higher = more signal;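 also: fluorescence read at 667 nm with signal to noise per printed feature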
[11] = ATP-based viability of Huh7 replicon cells – cell-based, CellTiter-Glo luminescence, basal, 48 h, cytotoxicity control for HCV replication inhibitor project, primary screen (AID 1143); conditions: higher = more signal, called active from +8 up or from −8 down;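 also: Huh7 hepatoma cells carrying a hepatitis C replication reporter with no stimulus; test concentration not given here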
[12] = Pseudomonas biofilm growth suppression – PAO1 strain, BacTiter-Glo luminescence, LB-PBS, primary screen (AID 1144); conditions: P. aeruginosa PAO1 biofilm, 12 h, higher = more signal
[13] = basal CRE-LacZ reporter activity in PC12 – cell-based, unstimulated, primary screen (AID 1145); conditions: no forskolin, luminescence, 4.5 h, higher = more signal, called active from +8 up or from −8 down
[14] = forskolin-driven CRE-LacZ activity in PC12 – cell-based, CRE-LacZ reporter, forskolin-stimulated, primary screen (AID 1146); conditions: luminescence, 4.5 h, higher = more signal, called active from +8 up or from −8 down;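 also: PC12 cells with 6xCRE LacZ reporter stimulated by forskolin 10 µM; beta-galactosidase reporter signal reflecting CREB driven transcription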
[15] = molecular target: Streptavidin (Streptomyces avidinii) (UniProt P22629); experiment: compounds binding control protein streptavidin – biophysical, small-molecule microarray, 635/667 nm fluorescence, artefact control for SMM compound annotation, primary screen (AID 1147); conditions: higher = more signal;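 also: signal reflects streptavidin binding to arrayed compounds as a control protein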
Sequence of Streptavidin (Streptomyces avidinii) (P22629 whole entry, looked up): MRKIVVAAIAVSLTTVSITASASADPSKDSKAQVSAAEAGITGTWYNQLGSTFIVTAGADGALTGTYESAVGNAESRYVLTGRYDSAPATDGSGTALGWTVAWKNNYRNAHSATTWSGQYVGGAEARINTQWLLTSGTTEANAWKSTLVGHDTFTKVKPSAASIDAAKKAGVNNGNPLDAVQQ

[16] = probe aInhba binding on compound microarray – biochemical, small-molecule microarray, 635/667 nm fluorescence, primary screen (AID 1148); conditions: higher = more signal;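 also: score merges 667nm spot fluorescence with signal-to-noise for antibody binding to printed compounds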
Torsin-1A (Homo sapiens) [17] = molecular target: Torsin-1A (Homo sapiens) (UniProt O14656); experiment: TOR1A wild-type binding on microarray – cell lysate, small-molecule microarray, lysate, 635/667 nm, primary screen (AID 1149); conditions: COS7 hTOR1A-WT lysate, 635 nm fluorescence, higher = more signal
Sequence of Torsin-1A (Homo sapiens) (O14656 whole entry, looked up): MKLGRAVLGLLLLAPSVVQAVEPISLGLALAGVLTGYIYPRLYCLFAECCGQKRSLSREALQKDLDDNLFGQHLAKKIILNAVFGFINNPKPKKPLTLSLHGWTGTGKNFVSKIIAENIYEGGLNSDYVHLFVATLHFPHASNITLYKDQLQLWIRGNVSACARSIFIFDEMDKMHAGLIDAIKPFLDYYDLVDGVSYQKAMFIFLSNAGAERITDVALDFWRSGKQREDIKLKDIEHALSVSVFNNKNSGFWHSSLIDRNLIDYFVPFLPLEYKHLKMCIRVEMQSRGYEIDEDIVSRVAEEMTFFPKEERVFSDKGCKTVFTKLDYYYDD

Torsin-1A (Homo sapiens) [18] = molecular target: Torsin-1A (Homo sapiens) (UniProt O14656); experiment: torsin A mutant lysate binding on microarrays – cell lysate, small-molecule microarray, COS7 lysate, 635/667 nm fluorescence, primary screen (AID 1150); conditions: COS7 hTOR1A mutant lysate, 635 nm fluorescence, higher = more signal;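 also: score pools 667 nm emission and signal to noise measuring lysate protein binding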
[19] = system: Sonic hedgehog protein (Shh); experiment: Sonic hedgehog microarray binding compounds – biochemical, small-molecule microarray, 635/667 nm fluorescence, primary screen (AID 1151); conditions: 635 nm fluorescence, higher = more signal;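 also: Shh protein binding to compounds spotted on small-molecule microarray slides; score combines spot fluorescence intensity with signal-to-noise across triplicate slides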

| Compound | composite z-score [1] | composite z-score [2] | composite z-score [3] | composite z-score [4] | composite z-score [5] | composite z-score [6] | z-score [7] | composite z-score (Lefty1) | composite z-score [8] | z-score [9] | composite z-score [10] | z-score [11] | z-score [12] | z-score [13] | z-score [14] | composite z-score [15] | composite z-score [16] | composite z-score (Torsin-1A (Homo sapiens) [17]) | composite z-score (Torsin-1A (Homo sapiens) [18]) | composite z-score [19] |
| --- | --- | --- | --- | --- | --- | --- | --- | --- | --- | --- | --- | --- | --- | --- | --- | --- | --- | --- | --- | --- |
| O=C(CS)NCCCCCNC(=O)[C@@H]1C[C@@H]2C(=O)N[C@@H](Cc3ccccc3)C(=O)N2[C@@H]1c1ccc(O)cc1 | 2.33 | 1.21 | 0.661 | -0.0141 | 1.31 | 1.29 | -0.208 | 0.233 | 0.304 | -3.79 (inactive) | 0.835 | -0.0984 (inactive) | -0.616 (inactive) | 0.692 (inactive) | -0.981 (inactive) | -0.859 | -0.128 | 0.489 | 0.845 | 0.981 |
| CC(C)(C)OC(=O)CC[C@]1(C(=O)NCc2ccccc2)N=C(c2ccc(OCCCO)cc2)O[C@H]1c1ccccc1 | 1.99 | 1.26 | 1.36 | 0.983 | 0.362 | 0.487 | 0.949 | -0.326 | 0.732 | 0.172 (inactive) | 1.01 | -3.16 (inactive) | -1.77 (inactive) | 0.699 (inactive) | -1.23 (inactive) | 1.58 | 0.347 | 0.712 | 1.11 | -0.349 |
| COc1ccc(O[C@H]2C=C[C@@H](c3ccccc3)O[C@@H]2COC(=O)N2CCCCC2)cc1 | -0.475 | -1.23 | -0.073 | -0.528 | 0.12 | 0.571 | -0.433 | 0.225 | -0.249 | 0.711 (inactive) | -0.19 | -0.259 (inactive) | 0.615 (inactive) | 0.929 (inactive) | 0.197 (inactive) | -0.221 | -0.108 | 0.205 | 0.125 | 0.147 |
| CC(=O)OC[C@H]1O[C@H](CCON=C(C)CCN2CCc3nc(-c4ccccc4)c(-c4ccccc4)cc3C2)C=C[C@@H]1OC(C)=O | -0.437 | 0.0723 | 0.186 | 0.476 | 0.129 | -0.138 | 1.15 | 0.172 | 0.563 | 0.938 (inactive) | -0.192 | -1.04 (inactive) | 0.23 (inactive) | 4.88 (inactive) | 0.0929 (inactive) | 0.316 | 0.156 | 0.0622 | 0.407 | 0.287 |
| COC(=O)CC=C[C@H](C)[C@H](CO)NS(=O)(=O)c1ccc(C)cc1 | 0.422 | 0.447 | 0.265 | 0.466 | 0.525 | 0.621 | -0.655 | 0.701 | -0.037 | -0.54 (inactive) | 0.378 | -1.27 (inactive) | -0.0262 (inactive) | -0.434 (inactive) | -0.692 (inactive) | 0.293 | -0.122 | 0.375 | 0.0191 | 0.82 |
| C[C@H]1CC[C@@H](C(=O)O)N[C@@H]1c1ccc(C#CCN(C)C)cc1 | 0.601 | 0.34 | 0.0583 | 0.54 | 0.682 | 0.453 | 1.04 | 0.343 | 0.117 | -0.931 (inactive) | 0.163 | 0.141 (inactive) | -0.0379 (inactive) | 1.83 (inactive) | -1.12 (inactive) | 0.85 | -0.273 | 0.363 | 0.323 | 0.427 |
| CCOC(=O)C[C@H]1[C@H](OC(=O)c2cc3ccccc3oc2=O)[C@@H](NC(=O)c2ccc3ccccc3n2)c2cc(OCCCO)ccc2N1C(=O)c1ccccc1 | 1.06 | 0.803 | 0.513 | 0.584 | 1.14 | 1.23 | -0.837 | 0.606 | 0.354 | 0.497 (inactive) | 0.537 | -2.98 (inactive) | 0.287 (inactive) | 11.9 (active) | 0.576 (inactive) | 0.28 | 0.0345 | 0.354 | 1.37 | 0.574 |
| CO[C@H]1O[C@H](CO)[C@@H](OC(=O)Nc2ccc3c(c2)OCO3)[C@H](OC(=O)Nc2ccccc2-c2ccccc2)[C@@H]1OC(=O)Nc1ccccc1-c1ccccc1 | 1.84 | 1.18 | 0.195 | 0.987 | 1.14 | 1.68 | -0.604 | 0.186 | 1 | -0.485 (inactive) | 0.492 | -3.03 (inactive) | -0.176 (inactive) | 0.54 (inactive) | -0.528 (inactive) | 1.08 | 0.124 | 0.957 | 1.17 | 0.672 |
| CCOC(=O)C1=CC[C@H]2C(=O)N(CC)C(=O)[C@@H]12 | 0.299 | 0.775 | -0.0436 | 0.775 | 0.269 | 0.218 | -1.1 | 0.443 | 0.433 | 1.69 (inactive) | 0.281 | -0.0046 (inactive) | -0.929 (inactive) | -0.228 (inactive) | 0.687 (inactive) | 0.0789 | -0.0719 | 0.483 | -0.552 | 0.13 |
| CO[C@H]1COC(=O)[C@H](C)COC(=O)CC=C[C@@H](C)[C@H](OC)COC(=O)CC=C[C@@H]1C | 0.0475 | -0.774 | -0.117 | -0.217 | 1.16 | 1.41 | 1.11 | 1.15 | -0.531 | -1.59 (inactive) | 0.185 | -0.0182 (inactive) | -0.272 (inactive) | -0.474 (inactive) | 0.592 (inactive) | -0.436 | -0.128 | 1.03 | 0.666 | 1.55 |
